# PubChem BioAssay (EPA / NIEHS)
# Inconclusive results are not listed. Active and inactive are the calls of the source. How the source made its calls: active means hit-call score of the fitted dose curve at least 0.9, where 1 is the maximum; inconclusive means response in the unintended direction; inactive means score below 0.9.
# Legend:
# [1] = molecular target: AR (gene 367) (UniProt P10275); assay: ACEA_AR_agonist_80hr: ACEA Biosciences xCELLigence Real-Time Cell Analysis on Androgen Receptor Agonism for Proliferation (AID 2283783);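 further: hits increase impedance growth signal above DMSO baseline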
# Method in brief: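 Impedance (RT-CES) growth signal at 80 h post-dose; 22Rv1 cells, 8-pt 1:4 series, top 100 uM final, DMSO ≤0.5%; duplicate plates; gain-of-signal fit relative to DMSO baseline.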
# [2] = STM_H9_NormalizedViability: Cytotoxicity Assessment at 120 hours in the Stemina devTOX quickPredict H9 human embryonic stem cell (hESC)-based Assay (AID 2283784)
# Method in brief: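 Here, H9 cells received test compound with daily medium renewal. Each plate included methotrexate references (1uM, 5 nM), 0.1% DMSO and media blanks; CellTiter-Fluor RFU was normalized to DMSO.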
# [3] = ACEA_AR_agonist_AUC_viability: ACEA Biosciences xCELLigence Real-Time Cell Analysis on Androgen Receptor Agonism for Viability (AID 2283775);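 on AC50: viability read 80 hours after compound addition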
# Method in brief: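 Viability endpoint from xCELLigence impedance in 22Rv1 prostate cells at 80 h. Eight-point series, 100 uM maximum final.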
# [4] = ACEA_AR_antagonist_AUC_viability: ACEA Biosciences xCELLigence Real-Time Cell Analysis on Androgen Receptor Antagonism for Viability (AID 2283776);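 further: area under impedance growth curve at 80 h after dosing as viability; hits lower the growth signal relative to DMSO meaning cytotoxicity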
# Method in brief: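 22Rv1 human prostate cancer cells were seeded on electrode plates, monitored overnight, then exposed to eight 1:4 dilutions from 100 uM final. Impedance-based growth kinetics at 80 h gave an AUC viability endpoint normalized to DMSO.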
# [5] = ACEA_ER_AUC_viability: ACEA Biosciences xCELLigence Real-Time Cell Analysis on Estrogen Receptor Agonism for Viability (AID 2283782);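 further: hit means loss of impedance signal meaning reduced cell growth or viability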
# Method in brief: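 Read-out: real-time electrical impedance (RT-CES) area under curve, loss of signal taken as reduced viability, normalized to DMSO baseline. T-47D cells, charcoal-stripped serum medium, compounds up to 100 uM final, continuous exposure, 80 h.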
# [6] = tested on: frog Estrogen Receptor (ESR1), gene 398734; assay: ATG_frER1_XSP1: Attagene TRANS-FACTORIAL Multi-Species (XSP1) HepG2 Assay for frog Estrogen Receptor (ESR1) (AID 2283777)
# Method in brief: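 Transient MRTU transfection, HepG2 (human liver); 24 h dosing, 3 nM 6α-fluorotestosterone co-added; RNA → RT-PCR → 6-FAM labeling → CE; upward activity vs DMSO.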
# [7] = tested on: zebrafish Estrogen Receptor (ESR2A), gene 317734; assay: ATG_zfER2a_XSP1: Attagene TRANS-FACTORIAL Multi-Species (XSP1) HepG2 Assay for zebrafish Estrogen Receptor (ESR2A) (AID 2283778)
# Method in brief: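 Transient transfection of HepG2 (human liver) with MRTU constructs; chemical dosing for 24 h; medium contained 3 nM 6-alpha-fluorotestosterone to partly stimulate AR. RT-PCR/CE fluorescence of reporter transcripts; positive direction vs DMSO.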
# [8] = molecular target: chicken Estrogen Receptor (ESR1), ESR1 (gene 396099) (UniProt P06212); assay: ATG_chERa_XSP1: Attagene TRANS-FACTORIAL Multi-Species (XSP1) HepG2 Assay for chicken Estrogen Receptor (ESR1) (AID 2283779)
# Method in brief: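 Read-out: fluorescent reporter mRNA fragments resolved by capillary electrophoresis after RT-PCR and HpaI digestion. Transfected HepG2 cells carried chimeric NR-Gal4 constructs, were dosed 24 h with 3 nM 6-alpha-fluorotestosterone added, and activity was fitted upward relative to DMSO.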
# [9] = molecular target: Estrogen receptor (Homo sapiens) (UniProt P03372); assay: ATG_hERa_XSP1: Attagene TRANS-FACTORIAL Multi-Species (XSP1) HepG2 Assay for human Estrogen Receptor (ESR1) (AID 2283780)
# Method in brief: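 Reporter transcripts from multiplexed GAL4-UAS units driven by NR-Gal4 chimeras in transiently transfected HepG2 were measured by RT-PCR with capillary electrophoresis 24 h post-dose, with 3 nM 6-alpha-fluorotestosterone present; gain-of-signal relative to DMSO.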
# [10] = tested on: turtle Estrogen Receptor (ESR1), gene 101933533; assay: ATG_trERa_XSP1: Attagene TRANS-FACTORIAL Multi-Species (XSP1) HepG2 Assay for turtle Estrogen Receptor (ESR1) (AID 2283781)
# Method in brief: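 Transfect HepG2 with reporter units → dose chemical 24 h (medium has 3 nM 6-alpha-fluorotestosterone) → isolate RNA, RT-PCR → FAM primer extension, HpaI digest → capillary electrophoresis; gain of signal vs DMSO.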
# Sequence of AR (gene 367) (P10275 whole entry, looked up): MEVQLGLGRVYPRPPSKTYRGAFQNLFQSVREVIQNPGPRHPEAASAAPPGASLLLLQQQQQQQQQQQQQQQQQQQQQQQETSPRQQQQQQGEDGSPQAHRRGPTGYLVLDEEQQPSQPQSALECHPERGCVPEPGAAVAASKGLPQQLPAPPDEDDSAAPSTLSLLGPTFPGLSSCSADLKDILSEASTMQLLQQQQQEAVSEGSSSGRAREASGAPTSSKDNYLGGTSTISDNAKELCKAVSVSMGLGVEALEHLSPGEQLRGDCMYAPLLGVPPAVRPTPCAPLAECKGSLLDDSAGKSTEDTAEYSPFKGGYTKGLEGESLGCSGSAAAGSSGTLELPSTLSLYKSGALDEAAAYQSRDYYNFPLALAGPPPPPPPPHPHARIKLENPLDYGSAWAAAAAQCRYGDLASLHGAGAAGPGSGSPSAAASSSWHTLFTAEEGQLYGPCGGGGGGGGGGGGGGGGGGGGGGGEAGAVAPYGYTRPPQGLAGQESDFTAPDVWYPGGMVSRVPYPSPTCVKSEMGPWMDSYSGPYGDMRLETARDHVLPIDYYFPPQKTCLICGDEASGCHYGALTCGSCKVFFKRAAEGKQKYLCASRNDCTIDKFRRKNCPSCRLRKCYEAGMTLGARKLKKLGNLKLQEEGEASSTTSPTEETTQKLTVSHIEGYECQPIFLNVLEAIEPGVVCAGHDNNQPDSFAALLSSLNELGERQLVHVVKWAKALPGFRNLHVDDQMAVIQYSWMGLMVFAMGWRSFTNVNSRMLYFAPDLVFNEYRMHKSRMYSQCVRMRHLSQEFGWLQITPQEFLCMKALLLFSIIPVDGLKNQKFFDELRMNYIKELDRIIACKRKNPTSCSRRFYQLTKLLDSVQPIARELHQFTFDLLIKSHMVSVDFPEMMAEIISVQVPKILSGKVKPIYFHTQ
# Sequence of chicken Estrogen Receptor (ESR1), ESR1 (gene 396099) (P06212 whole entry, looked up, the tested form may be a part): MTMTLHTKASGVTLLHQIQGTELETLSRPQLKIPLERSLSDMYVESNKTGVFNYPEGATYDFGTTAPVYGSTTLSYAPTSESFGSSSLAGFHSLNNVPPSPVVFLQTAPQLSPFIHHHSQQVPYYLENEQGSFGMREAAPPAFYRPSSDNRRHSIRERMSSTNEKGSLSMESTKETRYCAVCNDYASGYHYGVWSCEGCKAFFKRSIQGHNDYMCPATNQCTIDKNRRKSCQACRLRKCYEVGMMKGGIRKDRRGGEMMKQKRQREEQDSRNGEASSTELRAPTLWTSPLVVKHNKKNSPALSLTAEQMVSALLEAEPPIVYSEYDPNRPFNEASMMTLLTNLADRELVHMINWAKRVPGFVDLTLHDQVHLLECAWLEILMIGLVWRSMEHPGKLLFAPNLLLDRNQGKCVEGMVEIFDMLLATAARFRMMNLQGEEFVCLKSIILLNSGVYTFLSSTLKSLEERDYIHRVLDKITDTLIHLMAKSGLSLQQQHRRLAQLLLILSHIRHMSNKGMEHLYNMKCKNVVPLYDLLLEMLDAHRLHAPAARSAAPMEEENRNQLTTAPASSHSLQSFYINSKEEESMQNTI
# Sequence of Estrogen receptor (Homo sapiens) (P03372 whole entry, looked up, the tested form may be a part): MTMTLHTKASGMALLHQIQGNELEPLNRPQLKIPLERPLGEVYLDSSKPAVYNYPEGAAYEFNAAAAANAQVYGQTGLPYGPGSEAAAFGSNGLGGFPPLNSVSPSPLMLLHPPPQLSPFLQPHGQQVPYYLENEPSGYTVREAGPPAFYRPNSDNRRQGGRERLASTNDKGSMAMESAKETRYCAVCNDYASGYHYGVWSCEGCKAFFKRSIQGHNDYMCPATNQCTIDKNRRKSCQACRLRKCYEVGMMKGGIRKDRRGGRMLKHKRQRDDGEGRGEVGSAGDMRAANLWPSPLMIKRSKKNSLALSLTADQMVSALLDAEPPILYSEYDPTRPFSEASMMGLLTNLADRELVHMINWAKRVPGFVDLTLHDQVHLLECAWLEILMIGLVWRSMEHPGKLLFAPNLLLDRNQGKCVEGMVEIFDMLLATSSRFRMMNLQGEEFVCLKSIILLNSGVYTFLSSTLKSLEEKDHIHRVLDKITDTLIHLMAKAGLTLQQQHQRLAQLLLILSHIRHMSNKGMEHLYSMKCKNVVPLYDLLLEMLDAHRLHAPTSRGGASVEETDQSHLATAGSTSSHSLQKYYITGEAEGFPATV
smiles,measurement,setting,value
CC1(C)CCC(=Cc2ccc(Cl)cc2)C1(O)Cn1cncn1 (centres undefined),outcome,[1],inactive
same,outcome,[2],inactive
CCN(CC)C(=O)C(C)Oc1cccc2ccccc12 (centres undefined),outcome,[2],inactive
CCCCOCN(C(=O)CCl)c1c(CC)cccc1CC,AC50,[3],85.2 µM (active)
same,AC50,[4],70.9 µM (active)
same,AC50,[5],87.6 µM (active)
same,AC50,[1],10.5 µM (active)
CCOc1cc(C(C)(C)C)ccc1C1COC(c2c(F)cccc2F)=N1 (centres undefined),AC50,[3],24 µM (active)
same,AC50,[4],19.1 µM (active)
same,AC50,[5],51.2 µM (active)
same,outcome,[1],inactive
CS(=O)(=O)c1cc(C(F)(F)F)ccc1C(=O)c1cnoc1C1CC1,outcome,[4],inactive
same,outcome,[5],inactive
same,outcome,[2],inactive
CCNC(=O)NC(=O)C(C#N)=NOC,outcome,[4],inactive
same,outcome,[5],inactive
same,outcome,[2],inactive
CC1(C)CON(Cc2ccccc2Cl)C1=O,outcome,[3],inactive
same,AC50,[4],18.6 µM (active)
same,outcome,[2],inactive
O=C(Nc1ccccc1-c1ccc(Cl)cc1)c1cccnc1Cl,AC50,[3],61.3 µM (active)
same,AC50,[4],50 µM (active)
same,outcome,[5],inactive
same,outcome,[2],inactive
CC(C)NC(=O)N1CC(=O)N(c2cc(Cl)cc(Cl)c2)C1=O,AC50,[3],11.2 µM (active)
same,AC50,[6],100 µM (active)
same,outcome,[7],inactive
same,outcome,[8],inactive
same,AC50,[9],10.3 µM (active)
same,AC50,[10],41.4 µM (active)
same,outcome,[5],inactive
O=P(O)(O)CCCl,outcome,[3],inactive
same,outcome,[4],inactive
same,outcome,[5],inactive
COc1ccc(-c2ccccc2)cc1NNC(=O)OC(C)C,outcome,[3],inactive
same,outcome,[4],inactive
same,outcome,[5],inactive
same,AC50,[2],45.6 µM (active)
CC(C)(C)C(=O)C(Oc1ccc(Cl)cc1)n1cncn1 (centres undefined),outcome,[3],inactive
same,outcome,[4],inactive
same,outcome,[2],inactive
Cn1c(-c2ccccc2)cc(-c2ccccc2)[n+]1C,AC50,[3],28.7 µM (active)
same,AC50,[4],41.7 µM (active)
same,AC50,[2],31.1 µM (active)
O=C(O)c1c(Cl)ccc2cc(Cl)cnc12,outcome,[4],inactive
same,outcome,[5],inactive
CO/N=C(/C1=NOCCO1)c1ccccc1Oc1ncnc(Oc2ccccc2Cl)c1F,AC50,[3],43 µM (active)
same,AC50,[4],55.5 µM (active)
same,AC50,[5],91.8 µM (active)
same,AC50,[2],35.2 µM (active)
COP(=S)(OC)SCn1nnc2ccccc2c1=O,AC50,[3],79.9 µM (active)
same,AC50,[4],64.7 µM (active)
same,outcome,[1],inactive
COC(=O)NS(=O)(=O)c1ccc(N)cc1,outcome,[4],inactive
same,outcome,[5],inactive
Nc1c(Cl)c(F)nc(OCC(=O)O)c1Cl,outcome,[3],inactive
same,outcome,[4],inactive
same,outcome,[1],inactive
Cc1cc(C)nc(Nc2ccccc2)n1,outcome,[3],inactive
same,outcome,[4],inactive
same,outcome,[5],inactive
same,outcome,[2],inactive
CCCCC(C#N)(Cn1cncn1)c1ccc(Cl)cc1 (centres undefined),AC50,[3],83.1 µM (active)
same,AC50,[4],79 µM (active)
same,outcome,[5],inactive
same,AC50,[2],56 µM (active)
CCCN(CC)CC1COC2(CCC(C(C)(C)C)CC2)O1 (centres undefined),AC50,[3],77.3 µM (active)
same,AC50,[4],77.7 µM (active)
same,AC50,[5],81 µM (active)
same,outcome,[2],inactive
Clc1cccc(C(Cl)(Cl)Cl)n1,outcome,[3],inactive
same,outcome,[4],inactive
same,outcome,[5],inactive
same,outcome,[2],inactive
CC(C)Nc1nc(Cl)nc(NC(C)C)n1,outcome,[4],inactive
same,outcome,[5],inactive
same,outcome,[2],inactive
CSC(=O)c1c(C(F)F)nc(C(F)(F)F)c(C(=O)SC)c1CC(C)C,AC50,[4],37.4 µM (active)
same,outcome,[7],inactive
same,outcome,[8],inactive
same,AC50,[9],6.12 µM (active)
same,outcome,[10],inactive
same,AC50,[5],81.2 µM (active)
CCNP(=S)(OC)O/C(C)=C/C(=O)OC(C)C (centres undefined),outcome,[3],inactive
same,outcome,[4],inactive
same,outcome,[2],inactive
Cc1cnc(C2=NC(C)(C(C)C)C(=O)N2)c(C(=O)O)c1 (centres undefined),outcome,[3],inactive
same,outcome,[4],inactive
same,outcome,[1],inactive
N#CN=C1SCCN1Cc1ccc(Cl)nc1,outcome,[3],inactive
same,outcome,[4],inactive
same,outcome,[2],inactive
CS(=O)(=O)c1ccc(C(=O)C2C(=O)CCCC2=O)c([N+](=O)[O-])c1,outcome,[2],inactive
O=C1C2CC=CCC2C(=O)N1SC(Cl)(Cl)Cl (centres undefined),AC50,[3],24.5 µM (active)
same,AC50,[4],17.2 µM (active)
same,outcome,[2],inactive
CNC(=O)Oc1cccc2ccccc12,AC50,[4],24.8 µM (active)
same,outcome,[5],inactive
N#Cc1c[nH]cc1-c1cccc2c1OC(F)(F)O2,AC50,[3],32.5 µM (active)
same,outcome,[5],inactive
same,AC50,[2],76.4 µM (active)
CCOP(=O)(OCC)Oc1nc(Cl)c(Cl)cc1Cl,AC50,[3],72.4 µM (active)
same,AC50,[4],72.7 µM (active)
same,AC50,[5],68.3 µM (active)
same,outcome,[1],inactive
CC(C)C1(C)N=C(c2ncccc2C(=O)O)NC1=O (centres undefined),outcome,[3],inactive
same,outcome,[4],inactive
same,outcome,[2],inactive
COCc1cnc(C2=NC(C)(C(C)C)C(=O)N2)c(C(=O)O)c1 (centres undefined),outcome,[5],inactive
same,outcome,[1],inactive
same,outcome,[2],inactive
COc1cc(OC)nc(NC(=O)NS(=O)(=O)c2ncccc2OCC(F)(F)F)n1,outcome,[3],inactive
same,outcome,[2],inactive
CCCCC(O)(Cn1cncn1)c1ccc(Cl)cc1Cl (centres undefined),AC50,[3],69.8 µM (active)
same,AC50,[4],50 µM (active)
same,AC50,[5],75.5 µM (active)
same,outcome,[1],inactive
same,AC50,[2],78.3 µM (active)
CCOP(=S)(OCC)Oc1nc(Cl)n(C(C)C)n1,outcome,[3],inactive
same,outcome,[4],inactive
same,outcome,[2],inactive
CCOc1nc(C(Cl)(Cl)Cl)ns1,outcome,[3],inactive
same,outcome,[4],inactive
same,outcome,[2],inactive
